# Assay results from PubChem BioAssay (NCI).
# The panel holds about 83,000 compounds, 20% with a hit somewhere; the sample as a whole holds those more often.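 Activity criterion: percent growth below 10, measured after cells in 96-well plates were exposed to a single compound concentration for 48 hours.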 The source made the active and inactive calls.
# Tested on: CCRF-CEM leukemia
# Assay: NCI-60 one-dose screen, 48 h (100 = growth as untreated, 0 = no growth, -100 = all killed)
# Details: 10 µM
row,SMILES,growth
1,O=C1C(Br)=CC2C1C1C3CCC3C2(Br)C12OCCO2 (stereo not given),-3.12% (active)
2,Oc1ccc(Br)cc1/C=N/NC(=S)NC12CC3CC(CC(C3)C1)C2,-21.1% (active)
3,Cc1ccc([C@@H]2C[C@H](O)Cc3ccccc3N2)s1,105% (inactive)
4,CCCCCCC(C)N(CC(C)(C)O)C(=O)c1ccc([N+](=O)[O-])cc1 (stereo not given),74.8% (inactive)
5,CC[n+]1c(C)ccc2cc(C)ccc21,98% (inactive)
6,CCN(CC)CCCNc1c2ccc(Cl)cc2nc2ccc(OC)cc12,-10.1% (active)
7,O=C(NCCNCCO)c1cc([N+](=O)[O-])cc([N+](=O)[O-])c1O,94.3% (inactive)
8,COC1=C(OC)C(=O)c2ccccc2C1=O,61.6% (inactive)
9,O=C(/C=C\c1ccc(NCc2ccc(C(=O)O)cc2)cc1)CCl,-8.72% (active)
10,CC1Cc2cc(F)ccc2-n2cccc21 (stereo not given),111% (inactive)
11,Oc1ccc(CN(Cc2ccc(C(F)(F)F)cc2)Cc2ccc(O)c3ncccc23)c2cccnc12,8.17% (active)
12,CNc1ccc(Nc2ccc(S(=O)(=O)O)cc2)c2c1C(=O)c1ccccc1C2=O,89.2% (inactive)
13,CC(=O)Nc1ccc(C(=O)/C=C/c2ccc(N(C)C)cc2)cc1,101% (inactive)
14,Cc1sc(NC(=O)c2ccc(C(C)(C)C)cc2)c(C(=O)O)c1C,48.7% (inactive)
15,O=C(CBr)OCc1ccc([N+](=O)[O-])o1,74.1% (inactive)
16,CCCCN(CCC)CCCCCCCCCCN1CCCc2ccccc21,26.8% (inactive)
17,C=C(C)[C@@H]1CC[C@]2(COC(=O)c3ccccc3C(=O)O)CC[C@]3(C)[C@H](CC[C@@H]4[C@@]5(C)CCCNC(C)(C)[C@@H]5CC[C@]43C)[C@@H]12,28.8% (inactive)
18,COc1ccc(/C=C/C(=O)/C=C/c2cc3ccccc3[nH]c2=O)cc1,8.49% (active)
19,CCCCCC(=C/c1ccccc1)/C=N/N=C(N)N,15.7% (inactive)
20,CC([C@H]1CC=C2C3CCC4=C[C@@H](N(C)C)CC[C@]4(C)C3CC[C@@]21C)N(C)C (stereo not given in full),43.4% (inactive)
21,C=CN(C)S(C)(=O)=O,16.9% (inactive)

# Tested on: MOLT-4 leukemia
# Assay: as above
# Details: 10 µM unless noted
row,SMILES,growth
1,CC(=O)OC1/C=C\CC/C=C\C1 (stereo not given),116% (inactive)
2,CCCCCCCCC1OC1CCCCCCCC(=O)O (stereo not given),104% (inactive)
3,O=c1[nH]c(=S)[nH]c(O)c1/C=C1\C=Nc2ccccc21,42.4% (inactive)
4,CCOC1=C(Cl)C(=O)C(OCC)=C(Cl)C1=O,88.1% (inactive)
5,O=C1C(=O)c2ccccc2C(O)=C1CCCc1ccc(Oc2ccccc2)cc1,50.3% (inactive)
6,CCN(CC)CCCC(C)Nc1c(C)cnc2cc(Cl)c(C)cc12 (stereo not given),62.7% (inactive)
7,Oc1ccc([S+](c2ccc(O)cc2)c2ccc(O)cc2)cc1,89.2% (inactive)
8,Cn1c2c(cc(S(=O)(=O)c3ccccc3)c1=O)CCc1c-2cnn1-c1ccc(Cl)cc1,57.5% (inactive)
9,CCCCCN1CCN(C(CC(=O)c2ccccc2)C(=O)c2ccccc2)CC1 (stereo not given),27.9% (inactive)
10,S=C(N/N=C/c1cc(Cl)cc(Cl)c1)NC12CC3CC(CC(C3)C1)C2,94.1% (inactive)
11,CC(=O)c1ccc2c(c1)c1ccccc1n2C,82% (inactive)
12,CC1(C)NC(=S)NC1=O,90.8% (inactive)
13,O=C(NC1CCN(Cc2ccccc2)CC1)c1cc(-c2cccnc2)nc2ccc(Cl)cc12,58.9% (inactive)
14,O=C(O)CS(=O)c1ccc(Cl)cc1 (stereo not given),90.5% (inactive)
15,Cc1ccc(S(=O)(=O)NC(CCC(=O)Nc2ccccc2)C(=O)Nc2ccccc2)cc1 (stereo not given),8.8% (active)
16,COc1ccc(/C=C2\CCCC3=C2N=C2SC=NN2C3c2ccc(OC)c(OC)c2)cc1OC (stereo not given),54.7% (inactive)
17,O=C1C(Br)=CC2C1C1C3CCC3C2(Br)C12OCCO2 (stereo not given),15.7% (inactive)
18,Oc1ccc(Br)cc1/C=N/NC(=S)NC12CC3CC(CC(C3)C1)C2,1.75% (active)
19,Cc1ccc([C@@H]2C[C@H](O)Cc3ccccc3N2)s1,95.7% (inactive)
20,CCCCCCC(C)N(CC(C)(C)O)C(=O)c1ccc([N+](=O)[O-])cc1 (stereo not given),90.4% (inactive)
21,CC[n+]1c(C)ccc2cc(C)ccc21,89.9% (inactive)
22,CCN(CC)CCCNc1c2ccc(Cl)cc2nc2ccc(OC)cc12,-20.8% (active)
23,O=C(NCCNCCO)c1cc([N+](=O)[O-])cc([N+](=O)[O-])c1O,102% (inactive)
24,O=C(/C=C\c1ccc(NCc2ccc(C(=O)O)cc2)cc1)CCl,6.28% (active)
